# Legend:
# [1] = target: RAC-alpha serine/threonine-protein kinase (Homo sapiens) (UniProt P31749); details: at 0.1 µM
# [2] = target: RAC-alpha serine/threonine-protein kinase (Homo sapiens) (UniProt P31749); details: at 1 µM
# [3] = target: RAC-beta serine/threonine-protein kinase (Homo sapiens) (UniProt P31751); details: at 0.1 µM
# [4] = target: RAC-beta serine/threonine-protein kinase (Homo sapiens) (UniProt P31751); details: at 1 µM
# [5] = target: RAC-gamma serine/threonine-protein kinase (Homo sapiens) (UniProt Q9Y243); details: at 0.1 µM
# Sequence of RAC-gamma serine/threonine-protein kinase (Homo sapiens) (Q9Y243 whole entry): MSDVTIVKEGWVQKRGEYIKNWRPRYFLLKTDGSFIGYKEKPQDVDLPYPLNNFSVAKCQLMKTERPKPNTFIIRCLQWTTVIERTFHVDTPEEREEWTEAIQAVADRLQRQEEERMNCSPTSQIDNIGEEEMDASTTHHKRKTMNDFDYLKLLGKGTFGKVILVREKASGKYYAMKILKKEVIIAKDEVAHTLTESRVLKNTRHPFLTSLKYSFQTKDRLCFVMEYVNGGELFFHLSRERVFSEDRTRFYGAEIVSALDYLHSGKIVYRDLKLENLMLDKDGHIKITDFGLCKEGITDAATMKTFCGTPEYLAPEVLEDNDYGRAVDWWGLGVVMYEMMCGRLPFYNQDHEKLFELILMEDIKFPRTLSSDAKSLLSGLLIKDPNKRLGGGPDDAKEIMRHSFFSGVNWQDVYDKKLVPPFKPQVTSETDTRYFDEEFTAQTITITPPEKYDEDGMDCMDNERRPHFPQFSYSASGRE
# [6] = target: RAC-gamma serine/threonine-protein kinase (Homo sapiens) (UniProt Q9Y243); details: at 1 µM
# [7] = target: G protein-coupled receptor kinase 6 (Homo sapiens) (UniProt P43250); details: at 0.1 µM
# Sequence of G protein-coupled receptor kinase 6 (Homo sapiens) (P43250 whole entry, looked up): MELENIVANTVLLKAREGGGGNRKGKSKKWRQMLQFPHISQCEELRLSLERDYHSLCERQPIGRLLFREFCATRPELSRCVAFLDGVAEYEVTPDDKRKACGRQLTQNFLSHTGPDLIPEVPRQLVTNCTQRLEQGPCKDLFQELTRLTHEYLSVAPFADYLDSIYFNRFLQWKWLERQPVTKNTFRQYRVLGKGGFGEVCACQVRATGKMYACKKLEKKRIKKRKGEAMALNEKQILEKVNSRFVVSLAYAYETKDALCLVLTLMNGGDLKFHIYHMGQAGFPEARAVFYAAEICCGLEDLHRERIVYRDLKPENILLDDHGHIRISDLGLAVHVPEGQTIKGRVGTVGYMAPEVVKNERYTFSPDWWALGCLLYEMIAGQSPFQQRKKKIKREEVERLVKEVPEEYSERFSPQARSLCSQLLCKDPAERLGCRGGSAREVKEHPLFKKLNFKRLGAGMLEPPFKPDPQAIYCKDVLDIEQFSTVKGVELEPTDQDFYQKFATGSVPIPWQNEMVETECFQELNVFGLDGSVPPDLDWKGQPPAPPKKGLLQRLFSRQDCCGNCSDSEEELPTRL
# [8] = target: G protein-coupled receptor kinase 6 (Homo sapiens) (UniProt P43250); details: at 1 µM
# [9] = target: T1, Rhodopsin kinase GRK7 (Homo sapiens) (UniProt Q8WTQ7); details: at 0.1 µM
# T1 sequence (whole entry): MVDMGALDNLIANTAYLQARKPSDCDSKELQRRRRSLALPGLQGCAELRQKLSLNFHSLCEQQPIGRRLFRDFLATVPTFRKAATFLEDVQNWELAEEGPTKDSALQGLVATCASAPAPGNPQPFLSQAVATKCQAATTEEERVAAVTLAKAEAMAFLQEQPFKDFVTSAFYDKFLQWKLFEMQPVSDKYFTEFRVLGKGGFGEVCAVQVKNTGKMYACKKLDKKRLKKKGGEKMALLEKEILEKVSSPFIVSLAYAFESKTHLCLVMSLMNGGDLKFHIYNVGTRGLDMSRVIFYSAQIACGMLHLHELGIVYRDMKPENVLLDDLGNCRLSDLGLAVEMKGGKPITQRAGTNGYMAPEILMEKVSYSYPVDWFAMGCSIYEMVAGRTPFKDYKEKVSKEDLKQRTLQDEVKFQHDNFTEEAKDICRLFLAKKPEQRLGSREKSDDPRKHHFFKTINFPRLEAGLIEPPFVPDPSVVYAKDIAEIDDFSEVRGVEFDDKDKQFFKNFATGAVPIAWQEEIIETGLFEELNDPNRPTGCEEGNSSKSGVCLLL
# [10] = target: T1, Rhodopsin kinase GRK7 (Homo sapiens); details: at 1 µM
# [11] = target: Serine/threonine-protein kinase MRCK alpha (Homo sapiens) (UniProt Q5VT25); details: at 0.1 µM
# [12] = target: Serine/threonine-protein kinase MRCK alpha (Homo sapiens) (UniProt Q5VT25); details: at 1 µM
# [13] = target: Serine/threonine-protein kinase MRCK beta (Homo sapiens) (UniProt Q9Y5S2); details: at 0.1 µM
# Sequence of Serine/threonine-protein kinase MRCK beta (Homo sapiens) (Q9Y5S2 whole entry): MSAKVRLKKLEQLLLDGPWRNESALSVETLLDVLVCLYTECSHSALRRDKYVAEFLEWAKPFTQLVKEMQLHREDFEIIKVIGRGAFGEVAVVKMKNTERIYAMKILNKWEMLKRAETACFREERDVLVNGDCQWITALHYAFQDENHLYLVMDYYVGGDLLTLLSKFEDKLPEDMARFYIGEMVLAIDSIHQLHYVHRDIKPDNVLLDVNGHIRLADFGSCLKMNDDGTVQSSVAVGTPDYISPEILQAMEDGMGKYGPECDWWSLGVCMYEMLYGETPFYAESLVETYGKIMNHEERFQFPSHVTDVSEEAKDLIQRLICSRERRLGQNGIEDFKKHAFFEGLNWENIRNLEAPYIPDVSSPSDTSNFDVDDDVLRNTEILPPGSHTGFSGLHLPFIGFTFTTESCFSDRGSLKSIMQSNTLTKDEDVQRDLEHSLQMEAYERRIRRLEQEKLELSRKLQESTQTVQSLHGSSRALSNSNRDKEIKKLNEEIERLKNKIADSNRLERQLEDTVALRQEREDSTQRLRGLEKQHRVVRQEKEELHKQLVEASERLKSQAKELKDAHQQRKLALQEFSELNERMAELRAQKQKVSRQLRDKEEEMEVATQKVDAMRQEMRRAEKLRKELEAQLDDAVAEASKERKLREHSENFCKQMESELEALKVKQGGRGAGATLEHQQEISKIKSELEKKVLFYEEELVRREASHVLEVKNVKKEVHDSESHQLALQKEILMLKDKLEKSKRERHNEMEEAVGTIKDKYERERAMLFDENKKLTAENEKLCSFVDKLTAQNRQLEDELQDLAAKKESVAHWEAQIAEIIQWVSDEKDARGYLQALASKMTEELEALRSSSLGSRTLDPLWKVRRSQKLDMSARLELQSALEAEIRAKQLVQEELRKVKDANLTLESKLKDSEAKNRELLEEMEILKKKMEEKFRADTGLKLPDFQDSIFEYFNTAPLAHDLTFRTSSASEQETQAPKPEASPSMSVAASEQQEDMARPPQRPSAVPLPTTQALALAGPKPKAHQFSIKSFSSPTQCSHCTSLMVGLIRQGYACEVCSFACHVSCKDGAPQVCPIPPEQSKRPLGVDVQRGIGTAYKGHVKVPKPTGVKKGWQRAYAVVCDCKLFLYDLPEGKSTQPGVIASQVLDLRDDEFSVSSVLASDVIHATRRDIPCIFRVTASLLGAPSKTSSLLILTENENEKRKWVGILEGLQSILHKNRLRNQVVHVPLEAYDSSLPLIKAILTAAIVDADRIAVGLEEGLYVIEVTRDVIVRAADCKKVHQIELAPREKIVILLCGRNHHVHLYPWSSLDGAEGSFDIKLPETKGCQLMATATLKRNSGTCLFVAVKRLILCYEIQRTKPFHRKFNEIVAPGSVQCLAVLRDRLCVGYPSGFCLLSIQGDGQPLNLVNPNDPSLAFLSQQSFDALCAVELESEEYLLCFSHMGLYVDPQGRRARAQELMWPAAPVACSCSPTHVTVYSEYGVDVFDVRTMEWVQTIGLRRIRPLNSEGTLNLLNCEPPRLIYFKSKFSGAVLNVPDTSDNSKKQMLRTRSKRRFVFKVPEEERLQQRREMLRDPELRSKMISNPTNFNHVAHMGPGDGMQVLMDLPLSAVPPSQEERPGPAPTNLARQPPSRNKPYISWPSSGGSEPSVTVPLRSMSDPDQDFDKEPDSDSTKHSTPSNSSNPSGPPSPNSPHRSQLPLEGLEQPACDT
# [14] = target: Serine/threonine-protein kinase MRCK beta (Homo sapiens) (UniProt Q9Y5S2); details: at 1 µM
# [15] = target: Ribosomal protein S6 kinase alpha-5 (Homo sapiens) (UniProt O75582); details: at 0.1 µM
# [16] = target: Ribosomal protein S6 kinase alpha-5 (Homo sapiens) (UniProt O75582); details: at 1 µM
# [17] = target: Ribosomal protein S6 kinase alpha-4 (Homo sapiens) (UniProt O75676); details: at 0.1 µM
# Sequence of Ribosomal protein S6 kinase alpha-4 (Homo sapiens) (O75676 whole entry, looked up): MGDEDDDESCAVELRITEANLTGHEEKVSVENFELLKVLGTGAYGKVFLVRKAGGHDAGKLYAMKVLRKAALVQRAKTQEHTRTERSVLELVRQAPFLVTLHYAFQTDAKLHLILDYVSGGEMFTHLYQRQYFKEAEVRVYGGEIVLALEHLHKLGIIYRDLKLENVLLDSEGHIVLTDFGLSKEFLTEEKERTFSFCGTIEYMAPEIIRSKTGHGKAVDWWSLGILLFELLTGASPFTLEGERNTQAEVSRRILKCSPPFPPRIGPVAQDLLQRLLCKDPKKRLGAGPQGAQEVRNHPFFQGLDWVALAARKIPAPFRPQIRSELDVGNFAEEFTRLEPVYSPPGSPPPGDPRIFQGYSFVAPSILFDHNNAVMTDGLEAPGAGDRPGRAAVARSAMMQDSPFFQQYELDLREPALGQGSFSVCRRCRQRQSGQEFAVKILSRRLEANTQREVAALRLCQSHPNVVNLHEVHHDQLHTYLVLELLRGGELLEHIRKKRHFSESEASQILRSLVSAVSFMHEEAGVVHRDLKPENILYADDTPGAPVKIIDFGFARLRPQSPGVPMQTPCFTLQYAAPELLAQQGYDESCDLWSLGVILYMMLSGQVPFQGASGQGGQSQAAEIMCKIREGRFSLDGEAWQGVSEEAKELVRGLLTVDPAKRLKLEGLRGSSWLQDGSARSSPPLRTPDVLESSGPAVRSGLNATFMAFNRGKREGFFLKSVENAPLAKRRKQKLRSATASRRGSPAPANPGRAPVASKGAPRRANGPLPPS
# [18] = target: Ribosomal protein S6 kinase alpha-4 (Homo sapiens) (UniProt O75676); details: at 1 µM
# [19] = target: Ribosomal protein S6 kinase beta-1 (Homo sapiens) (UniProt P23443); details: at 0.1 µM
# Sequence of Ribosomal protein S6 kinase beta-1 (Homo sapiens) (P23443 whole entry, looked up): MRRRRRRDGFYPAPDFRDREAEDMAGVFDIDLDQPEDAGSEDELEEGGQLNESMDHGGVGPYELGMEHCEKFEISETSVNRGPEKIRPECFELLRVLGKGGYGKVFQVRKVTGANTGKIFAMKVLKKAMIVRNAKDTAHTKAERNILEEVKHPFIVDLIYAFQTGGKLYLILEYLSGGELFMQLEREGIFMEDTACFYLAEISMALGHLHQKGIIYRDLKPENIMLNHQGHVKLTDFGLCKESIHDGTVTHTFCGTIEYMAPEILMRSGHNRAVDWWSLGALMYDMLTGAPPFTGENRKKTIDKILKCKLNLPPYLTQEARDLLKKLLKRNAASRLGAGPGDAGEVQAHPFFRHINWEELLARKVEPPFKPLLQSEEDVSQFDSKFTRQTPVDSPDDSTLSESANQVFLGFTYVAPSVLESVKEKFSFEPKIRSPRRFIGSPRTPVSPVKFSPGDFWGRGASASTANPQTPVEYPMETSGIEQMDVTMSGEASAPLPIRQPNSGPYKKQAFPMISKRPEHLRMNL
# [20] = target: Ribosomal protein S6 kinase beta-1 (Homo sapiens) (UniProt P23443); details: at 1 µM
# Sequence of RAC-beta serine/threonine-protein kinase (Homo sapiens) (P31751 whole entry): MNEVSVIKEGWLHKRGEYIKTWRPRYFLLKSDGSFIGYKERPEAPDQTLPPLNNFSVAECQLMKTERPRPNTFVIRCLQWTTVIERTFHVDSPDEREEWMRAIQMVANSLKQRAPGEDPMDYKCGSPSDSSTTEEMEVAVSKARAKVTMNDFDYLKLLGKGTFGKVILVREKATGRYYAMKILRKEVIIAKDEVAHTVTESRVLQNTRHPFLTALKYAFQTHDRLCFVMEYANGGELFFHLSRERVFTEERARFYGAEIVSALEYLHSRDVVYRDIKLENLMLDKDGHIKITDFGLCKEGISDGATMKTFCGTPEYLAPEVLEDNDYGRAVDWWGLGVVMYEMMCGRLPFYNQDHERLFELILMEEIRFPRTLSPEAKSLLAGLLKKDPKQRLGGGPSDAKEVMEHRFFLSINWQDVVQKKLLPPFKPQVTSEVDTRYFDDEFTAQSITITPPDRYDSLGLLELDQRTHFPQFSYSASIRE
# Sequence of RAC-alpha serine/threonine-protein kinase (Homo sapiens) (P31749 whole entry): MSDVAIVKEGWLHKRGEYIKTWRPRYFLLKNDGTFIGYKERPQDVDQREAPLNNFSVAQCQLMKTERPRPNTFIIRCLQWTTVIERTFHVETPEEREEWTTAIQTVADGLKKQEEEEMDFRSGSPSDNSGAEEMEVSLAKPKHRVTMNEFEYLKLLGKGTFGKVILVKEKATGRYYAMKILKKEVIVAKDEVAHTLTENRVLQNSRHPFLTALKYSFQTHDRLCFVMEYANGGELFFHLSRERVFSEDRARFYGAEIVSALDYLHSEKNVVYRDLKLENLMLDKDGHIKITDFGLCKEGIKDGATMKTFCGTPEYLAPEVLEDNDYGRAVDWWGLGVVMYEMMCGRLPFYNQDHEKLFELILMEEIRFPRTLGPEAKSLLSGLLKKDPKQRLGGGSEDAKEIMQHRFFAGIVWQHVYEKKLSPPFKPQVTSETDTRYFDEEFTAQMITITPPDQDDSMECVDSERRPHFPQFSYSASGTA
smiles,measurement,setting,value
O=C(NCC1CC1)c1ccc(-c2cccc(C(=O)NC3CC3)c2)cc1,inhibition,[1],0.06%
same,inhibition,[2],0.79%
same,inhibition,[3],1.68%
same,inhibition,[4],1.73%
same,inhibition,[5],1.52%
same,inhibition,[6],1.7%
same,inhibition,[7],1.72%
same,inhibition,[8],-2.28%
same,inhibition,[9],0.75%
same,inhibition,[10],-7.67%
same,inhibition,[11],0.69%
same,inhibition,[12],-1.55%
same,inhibition,[13],1.52%
same,inhibition,[14],1.09%
same,inhibition,[15],2.45%
same,inhibition,[16],2.84%
same,inhibition,[17],0.7%
same,inhibition,[18],3.88%
same,inhibition,[19],1.49%
same,inhibition,[20],1.03%
Cc1ccc(NC(=O)c2ccoc2)cc1-c1ccc(C(=O)NCC2CC2)cc1,inhibition,[1],0.37%
same,inhibition,[2],0.55%
same,inhibition,[3],0.88%
same,inhibition,[4],1.23%
same,inhibition,[5],0.72%
same,inhibition,[6],1.87%
same,inhibition,[7],-0.54%
same,inhibition,[8],1.27%
same,inhibition,[9],3.35%
same,inhibition,[10],-1.36%
same,inhibition,[11],-2.51%
same,inhibition,[12],-2.81%
same,inhibition,[13],-0.56%
same,inhibition,[14],-1.77%
same,inhibition,[15],0.76%
same,inhibition,[16],-1.39%
same,inhibition,[17],1.78%
same,inhibition,[18],-0.44%
same,inhibition,[19],-0.57%
same,inhibition,[20],-1.48%
O=C1Nc2ccc(I)cc2C1=Cc1cc(Br)c(O)c(Br)c1,inhibition,[1],1.14%
same,inhibition,[2],0.96%
same,inhibition,[3],1.72%
same,inhibition,[4],1.1%
same,inhibition,[5],1.78%
same,inhibition,[6],0.85%
same,inhibition,[7],4.84%
same,inhibition,[8],17.8%
same,inhibition,[9],12.1%
same,inhibition,[10],15.5%
same,inhibition,[11],6.44%
same,inhibition,[12],3.97%
same,inhibition,[13],-0.53%
same,inhibition,[14],1.27%
same,inhibition,[15],1.69%
same,inhibition,[16],1.77%
same,inhibition,[17],2.87%
same,inhibition,[18],4.68%
same,inhibition,[19],2.06%
same,inhibition,[20],4.52%
C#Cc1cccc(Nc2ncnc3ccc(OCCCCNCCS(C)(=O)=O)cc23)c1,inhibition,[1],-2.83%
same,inhibition,[2],-3.06%
same,inhibition,[3],-0.89%
same,inhibition,[4],-2.09%
same,inhibition,[5],-1.57%
same,inhibition,[6],-0.78%
same,inhibition,[7],7.52%
same,inhibition,[8],6.6%
same,inhibition,[9],4.84%
same,inhibition,[10],8.97%
same,inhibition,[11],-0.05%
same,inhibition,[12],7.35%
same,inhibition,[13],0.55%
same,inhibition,[14],1.44%
same,inhibition,[15],2.74%
same,inhibition,[16],1.8%
same,inhibition,[17],3.12%
same,inhibition,[18],3.4%
same,inhibition,[19],2.59%
same,inhibition,[20],3.29%
NC(=O)c1cc(-c2ccncc2)cc(-c2ccccc2)c1N,inhibition,[1],0.73%
same,inhibition,[2],0.01%
same,inhibition,[3],1.93%
same,inhibition,[4],2.56%
same,inhibition,[5],0.25%
same,inhibition,[6],3.46%
same,inhibition,[7],3.52%
same,inhibition,[8],3.56%
same,inhibition,[9],5.22%
same,inhibition,[10],9.17%
same,inhibition,[11],0.84%
same,inhibition,[12],-0.04%
same,inhibition,[13],1.07%
same,inhibition,[14],2.4%
same,inhibition,[15],-1.53%
same,inhibition,[16],0.93%
same,inhibition,[17],2.32%
same,inhibition,[18],3.43%
same,inhibition,[19],3.54%
same,inhibition,[20],2.1%
CCS(=O)(=O)c1ccc(OC)c(Nc2ncc(-c3cccc(-c4ccccc4F)c3)o2)c1,inhibition,[1],-0.24%
same,inhibition,[2],-0.11%
same,inhibition,[3],0.25%
same,inhibition,[4],0.43%
same,inhibition,[5],1.02%
same,inhibition,[6],-0.29%
same,inhibition,[7],1.94%
same,inhibition,[8],-0.56%
same,inhibition,[9],0.7%
same,inhibition,[10],-0.85%
same,inhibition,[11],-0.09%
same,inhibition,[12],-0.52%
same,inhibition,[13],0.66%
same,inhibition,[14],1.36%
same,inhibition,[15],0.09%
same,inhibition,[16],1.42%
same,inhibition,[17],0.74%
same,inhibition,[18],1.94%
same,inhibition,[19],0.15%
same,inhibition,[20],1.18%
Cc1ccc(C(=O)NC2CCC2)cc1-c1ccc(C(=O)NCC2CC2)cc1,inhibition,[1],0.45%
same,inhibition,[2],-0.14%
same,inhibition,[3],1.03%
same,inhibition,[4],1.6%
same,inhibition,[5],2.92%
same,inhibition,[6],2.79%
same,inhibition,[7],1.01%
same,inhibition,[8],1.27%
same,inhibition,[9],2.9%
same,inhibition,[10],3.16%
same,inhibition,[11],0.19%
same,inhibition,[12],0.56%
same,inhibition,[13],0.73%
same,inhibition,[14],0.97%
same,inhibition,[15],2.7%
same,inhibition,[16],2.99%
same,inhibition,[17],1.75%
same,inhibition,[18],3.11%
same,inhibition,[19],1.12%
same,inhibition,[20],0.01%
Fc1ccc(-c2nc3n(c2-c2ccncc2)CCS3)cc1,inhibition,[1],-2.42%
same,inhibition,[2],-2.29%
same,inhibition,[3],-1.68%
same,inhibition,[4],-1.83%
same,inhibition,[5],-1.74%
same,inhibition,[6],-2.44%
same,inhibition,[7],2.79%
same,inhibition,[8],-0.16%
same,inhibition,[9],2.77%
same,inhibition,[10],5.18%
same,inhibition,[11],0.18%
same,inhibition,[12],2.85%
same,inhibition,[13],1.28%
same,inhibition,[14],3.22%
same,inhibition,[15],2.74%
same,inhibition,[16],3.92%
same,inhibition,[17],1.65%
same,inhibition,[18],5.1%
same,inhibition,[19],2.08%
same,inhibition,[20],2.54%
O=C(Nc1n[nH]c2cc(-c3ccccc3)ccc12)C1CC1,inhibition,[1],0.57%
same,inhibition,[2],-0.63%
same,inhibition,[3],1.2%
same,inhibition,[4],1.68%
same,inhibition,[5],0.33%
same,inhibition,[6],2.94%
same,inhibition,[7],2.59%
same,inhibition,[8],3.48%
same,inhibition,[9],3.13%
same,inhibition,[10],3.52%
same,inhibition,[11],0.05%
same,inhibition,[12],-1.04%
same,inhibition,[13],0.91%
same,inhibition,[14],0.02%
same,inhibition,[15],5.17%
same,inhibition,[16],5.56%
same,inhibition,[17],2.14%
same,inhibition,[18],1.76%
same,inhibition,[19],0.9%
same,inhibition,[20],1.27%
FC(F)(F)c1cccc(Nc2nccc(-c3cnn4nc(-c5ccccc5)ccc34)n2)c1,inhibition,[1],0.83%
same,inhibition,[2],0.65%
same,inhibition,[3],0.62%
same,inhibition,[4],1.58%
same,inhibition,[5],0.22%
same,inhibition,[6],-2.03%
same,inhibition,[7],-2.23%
same,inhibition,[8],-0.87%
same,inhibition,[9],4.12%
same,inhibition,[10],6.07%
same,inhibition,[11],-4.69%
same,inhibition,[12],-0.12%
same,inhibition,[13],0.14%
same,inhibition,[14],0.03%
same,inhibition,[15],1.36%
same,inhibition,[16],0.17%
same,inhibition,[17],1.71%
same,inhibition,[18],0.86%
same,inhibition,[19],1.59%
same,inhibition,[20],0.67%
O=C(Nc1n[nH]c2nc(-c3ccc(O)cc3)c(Br)cc12)C1CC1,inhibition,[1],0.84%
same,inhibition,[2],2.07%
same,inhibition,[3],2.21%
same,inhibition,[4],3.12%
same,inhibition,[5],3.32%
same,inhibition,[6],12.5%
same,inhibition,[7],11.6%
same,inhibition,[8],32.6%
same,inhibition,[9],5.77%
same,inhibition,[10],17.4%
same,inhibition,[11],1.56%
same,inhibition,[12],13.5%
same,inhibition,[13],1.77%
same,inhibition,[14],15.5%
same,inhibition,[15],5.22%
same,inhibition,[16],13.6%
same,inhibition,[17],2.78%
same,inhibition,[18],6.3%
same,inhibition,[19],2.07%
same,inhibition,[20],6.85%

# — ChEMBL document CHEMBL1961873, “Compounds: GSK PKIS; Assays: Nanosyn kinase panel” (2012)
